# Screening results as filed in PubChem.
# The list is not random: actives were taken first. Their share in the collection is about 3.4%.
# Wnt bcat act: Wnt/beta-catenin pathway activation; Wnt/beta-catenin reporter cell assay, activator, plate reader; activation, % at 9.35 µM; 1.2% of 300,000 active; in the data active = activation above about 30%, passing the limit was not always enough; inconclusive = no clear call, values can overlap the other calls;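 note: 0% = neutral control wells and 100% = positive control wells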
# esBAF inh: inhibitors of esBAF chromatin remodeling in mouse ES cells | Bmi1-luciferase knock-in reporter, 24 h; 100% = twice the neutral-well signal | reporter increase, % at 12.5 µM | 2% of 350,000 active | AID 602393; in the data active = activation above about 40%; inconclusive = no clear call, values can overlap the other calls;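 note: 0% = median of the plate's neutral control wells and 100% = double that signal; a rise in the Bmi1 reporter signal indicates esBAF inhibition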
# Env fusion inh: blocks HIV Env-driven cell-cell fusion; HeLa-JRFL Env/CEM21 cell fusion, luciferase; inhibition, % at 12.3 µM; 1.1% of 360,000 active;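 active = mean replicate inhibition score of at least 50 and every replicate individually at or above 50; inconclusive = only one of the two criteria met; inactive = mean below 50 and not all replicates reaching 50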;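 note: 0% = plate neutral controls and 100% = maraviroc near 300 nM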
# MITF TRPM1 HTS: activators of MITF-driven TRPM1 promoter activity in SK-MEL-5 cells; activation, % at 12.5 µM; SK-MEL-5 TRPM1-promoter luciferase, 24 h; % of positive control, neutral wells = 0; 0.75% of 300,000 active;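 active = mean activation of at least 80% with every replicate also reaching 80%; inconclusive = mean reaches 80% but some replicate falls short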;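 note: 0% = neutral control wells and 100% = parthenolide positive control wells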
# miR-122 sensor: miR-122 inhibition in Huh7 cells | 0.3% of 340,000 active | Huh7 miR-122 Renilla luciferase sensor, 48 h; neutral wells = 0, positive control = 100 | activation (reporter increase), % at 12.5 µM | AID 602342;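 active = mean replicate activation score at least 90 and every replicate individually at or above 90; inconclusive = only one of the two criteria met; inactive = neither criterion met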;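 note: higher luciferase means less miR-122 activity so hits act as miR-122 inhibitors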
# An asterisk follows results filed as active; i = inactive; ? = inconclusive; / = no result given; [ ] = dose if it differs, or a comment.
SMILES,Wnt bcat act,esBAF inh,Env fusion inh,MITF TRPM1 HTS,miR-122 sensor
C[C@H]1c2cccc(O)c2C(O)=C2C(=O)[C@]3(O)C(O)=C(C(N)=O)C(=O)[C@@H](N(C)C)[C@@H]3[C@@H](O)[C@@H]21,/,16,/,-6,7
COc1ccc(C2CC(c3ccncc3)=NN2c2ccc(S(N)(=O)=O)cc2)cc1 (centres undefined),1,83*,-84,44,9
COc1ccc(S(=O)(=O)N(C)C[C@@H]2Oc3cc(C4=CCCC4)ccc3S(=O)(=O)N([C@H](C)CO)C[C@H]2C)cc1,/,6,26[16.7 µM],/,-6[16.7 µM]
C[C@H](CO)N1C[C@H](C)[C@@H](CN(C)S(C)(=O)=O)Oc2c(NC(=O)c3cnccn3)cccc2C1=O,/,-6,/,/,-7[16.7 µM]
Cc1nn(-c2ccccc2)c(Cl)c1C1C(C#N)=C(N)OC2=C1C(=O)CC(C)(C)C2 (centres undefined),-2,-4,/,-21,2
C[C@@H]1CN([C@H](C)CO)C(=O)c2cc(NC(=O)Cc3cn(C)c4ccccc34)ccc2O[C@@H]1CN(C)C,/,-13,/,/,27[16.7 µM]
CCOc1ccc(-c2cc(C(=O)Nc3ccc(F)cc3)[nH]n2)c(C)c1,-4,65*,-51,/,-1
C[C@H](CO)N1C[C@H](C)[C@H](CN(C)Cc2ccc(C(=O)O)cc2)Oc2c(NS(=O)(=O)c3cn(C)cn3)cccc2C1=O,/,4,-3[16.7 µM],/,2[16.7 µM]
C/C=C/c1ccc2c(c1)[C@@H]1[C@@H](CCN1C(=O)Cc1ccncc1)[C@@H](CO)N2C,/,-3,/,/,-2[16.7 µM]
CO[C@H]1CN(C)C(=O)c2ccc(NS(=O)(=O)c3ccc(Oc4ccccc4)cc3)cc2OC[C@@H](C)NC[C@H]1C,/,-1,2[16.7 µM],/,/
O=C1C=CN(C2OC(CO)C(O)C2O)C(=O)C1 (centres undefined),-3,/,65*,/,/
CN1CCN(C(=O)C[C@H]2CC[C@@H]3[C@@H](COc4ccc(NC(=O)c5ccc(F)c(F)c5)cc4C(=O)N3C)O2)CC1,/,-3,-8[16.7 µM],/,1[16.7 µM]
CC(=O)N(C)C[C@@H]1Oc2cc(C#Cc3ccc(F)cc3)ccc2S(=O)(=O)N([C@@H](C)CO)C[C@H]1C,/,-12,/,/,26[16.7 µM]
COc1ccc(N2CC(O)=C(c3nc4ccccc4s3)C2=N)c(OC)c1,-1,23,-1,/,102*
Cc1cccc(Oc2cc(NC(=O)Cn3cnc([N+](=O)[O-])n3)cc([N+](=O)[O-])c2)c1,-7,/,19,-19,/
CCC(=O)N1[C@H](CO)[C@@H](c2ccc(-c3cccnc3)cc2)[C@@H]1CN(C)C(C)=O,/,1,/,/,-21[16.7 µM]
Cc1ccc(C(=O)COC(=O)c2cccc([N+](=O)[O-])c2)s1,11,46*,/,57,-3
O=C(Cc1ccc(Cl)cc1Cl)Nc1ccncc1Cl,-4,-18,/,-5,/
C[C@H]1NC(=O)[C@@]2(C)[C@H](c3ccccc3)[C@H]3COc4ccccc4[C@@H]3N2C1=O,-1,-2,92*,3,-3
O=C(O)[C@H]1[C@H](CO)[C@H]2Cn3c(ccc(-c4ccccc4)c3=O)[C@H]2N1CCc1ccccc1,/,4,/,/,0[16.7 µM]
COc1ccc(S(=O)(=O)N(C)C[C@@H]2Oc3c(NS(=O)(=O)c4cn(C)cn4)cccc3C(=O)N([C@H](C)CO)C[C@@H]2C)cc1,/,6,-20[16.7 µM],/,30[16.7 µM]
CO[C@H]1CN(C)C(=O)c2ccc(NC(=O)C3CCCC3)cc2OC[C@@H](C)N(C)C[C@H]1C,/,-1,/,/,3[16.7 µM]
CCOC(=O)C1=C[C@@H](CC)N(S(=O)(=O)c2ccc(C)cc2)[C@H]1c1ccccc1,-2,1,-1,/,-3
CO[C@H](CN(C)S(=O)(=O)c1ccc(Cl)cc1)[C@H](C)CN(C(=O)Nc1ccccc1F)[C@@H](C)CO,/,5,/,/,/
CO[C@H](CN(C)C(=O)c1ccc2c(c1)OCO2)[C@H](C)CN([C@H](C)CO)S(=O)(=O)c1ccccc1,/,0,/,/,/
SMILES,Wnt bcat act,esBAF inh,Env fusion inh,MITF TRPM1 HTS,miR-122 sensor
Cc1ccc(S(=O)(=O)Nc2ccc3c(c2)C(=O)N([C@@H](C)CO)C[C@H](C)[C@H](CN(C)C(=O)c2ccncc2)OCCCC[C@@H](C)O3)cc1,/,-1,2[16.7 µM],/,5[16.7 µM]
Cc1ccc(-c2csc(NC(=O)N3CCOCC3)n2)cc1,24,83*,3,11,-16
COc1ccc2cc3cc(C(=O)NCC4CCCO4)oc3nc2c1 (centres undefined),-2,55*,-48,44,-1
O=C(C[C@@H]1CC[C@@H](NC(=O)c2ccncc2)[C@H](CO)O1)NCCc1ccncc1,/,-3,62*[16.7 µM],/,/
Cc1c(O)ccc(/C(Cc2ccc3ccccc3n2)=N\O)c1O,36*,45*,-94,/,2
OCc1cccc(-c2csc(C(O)c3ccccc3)n2)c1 (centres undefined),-1,41*,-8,/,-13
O=C(Nc1ccccc1Cl)N1[C@H](CO)[C@@H]2c3ccccc3NC[C@@H]21,/,61*,/,/,-24[16.7 µM]
CCc1nnc(N/N=C/c2cc(Br)c(O)cc2O)n1N,-1,-6,8,-9,2
Nc1ccc(SCc2cccnc2)cc1,2,8,-15,-3,4
Clc1ccc(CSc2nc3ccncc3[nH]2)cc1,37*,-27,-89,17,/
Cc1ccc2nc(-c3cccc(Br)c3)c(Cc3cccc(Cl)c3)n2c1,36*,?,-21,/,4
Cc1ccc(Cc2c(-c3ccccc3)nc3c(C)cc(Br)cn23)cc1,-1,/,-15,/,/
O=[N+]([O-])c1ccc2nc(SCc3cn4cc(Cl)ccc4n3)[nH]c2c1,-4,/,112*,-1,/
Cc1cc(Br)cc(Cl)c1OCC(=O)N1CCN(C(=O)c2ccco2)CC1,59*,-4,-8,-3,4
COc1cccc(NC(=O)C(Cc2ccccc2)n2cccc2)c1 (centres undefined),0,/,-5,2,/
Cc1ccc(NC(=S)NC(=O)C2CCCCC2)c(Br)c1,10,63*,/,70,-2
C[C@@H](C(=O)Nc1ccc2ccccc2c1)[C@H]1C[C@]1(C)[C@H](NC(=O)c1cccnc1)c1ccccc1,-5,/,68*,/,/
C[C@H]1CN([C@@H](C)CO)C(=O)c2cc(C3=CCCC3)cnc2O[C@@H]1CN(C)C(=O)C1CC1,/,/,-15[16.7 µM],/,5[16.7 µM]
CCC1=NN=C(c2ccc(F)cc2)C(c2c[nH]c3ccccc23)N1O (centres undefined),/,-5,103*,/,5
Cc1ccc(-c2cc(-c3cccc(F)c3)n[nH]2)c(O)c1,/,56*,/,49,7
CCOC(=O)CC(=O)CSc1nc2ccc(C)cc2cc1C#N,22,34,/,74,0
Cc1ccc(Cc2c(-c3cccc(Br)c3)nc3ccc(Cl)cn23)cc1,0,13,25,/,3
O=C(Nc1nc2ccccc2[nH]1)c1cccs1,46*,-6,-48,62,-4
O=C(CN(Cc1ccccc1)S(=O)(=O)c1cccc(C(F)(F)F)c1)NC1CCCCC1,-2,/,63*,0,0
